# Experimental data taken from the supplement of paper PMC10681739.
# Tests used:
# ETS1 [1] = biological target: T1, ETS1 (UniProt P14921); assay: ETS1 binding intensity (PBM fluorescence), ETS1 alone (arbitrary fluorescence units); higher = stronger binding; settings: ETS1 concentration 1 nM; RUNX1 concentration 0 nM
# T1 sequence: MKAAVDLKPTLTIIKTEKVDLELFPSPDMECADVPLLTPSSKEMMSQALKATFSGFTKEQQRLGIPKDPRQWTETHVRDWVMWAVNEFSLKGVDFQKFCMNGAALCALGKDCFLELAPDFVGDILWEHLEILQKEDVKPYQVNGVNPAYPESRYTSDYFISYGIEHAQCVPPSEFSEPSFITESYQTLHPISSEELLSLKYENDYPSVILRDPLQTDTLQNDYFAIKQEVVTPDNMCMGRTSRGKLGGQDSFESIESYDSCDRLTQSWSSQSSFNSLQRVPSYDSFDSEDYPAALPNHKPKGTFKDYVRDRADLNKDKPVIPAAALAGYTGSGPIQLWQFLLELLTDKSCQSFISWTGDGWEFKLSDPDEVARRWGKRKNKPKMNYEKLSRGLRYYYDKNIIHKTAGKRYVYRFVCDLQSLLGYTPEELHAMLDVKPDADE
# ETS1 [2] = biological target: T1, ETS1; assay: ETS1 binding intensity (PBM fluorescence) in presence of RUNX1, normalised to ETS1-only experiment (arbitrary fluorescence units); higher = stronger binding; settings: ETS1 concentration 1 nM; RUNX1 concentration 25 nM
sequence,measurement,setting,value
ACAGCGCCTCTTCCTGCTCTACCACATCTGATGTCC,ETS1 binding intensity,ETS1 [1],512
same,ETS1 binding intensity,ETS1 [2],352
GGGGGAATGTAGGAAGTATCATCGCCCACAAGAAAG,ETS1 binding intensity,ETS1 [1],644
same,ETS1 binding intensity,ETS1 [2],807
CGCCGGTCCCATATCCTTTCTGCGGGGTGAGCAGCA,ETS1 binding intensity,ETS1 [1],465
same,ETS1 binding intensity,ETS1 [2],431
AAAACAACTTCCTTCCCCTCTCTCTCCACCACAGTC,ETS1 binding intensity,ETS1 [1],554
same,ETS1 binding intensity,ETS1 [2],560
TCTACATCCTGCAGTTCTCCATTGTGGCCATTAGGT,ETS1 binding intensity,ETS1 [1],443
same,ETS1 binding intensity,ETS1 [2],319
AAGCTGAAAAGGGGATGTGGTTGCCTGCCTGTGGGA,ETS1 binding intensity,ETS1 [1],534
same,ETS1 binding intensity,ETS1 [2],863
TGGTTTCCGGGCTGGGGTTAGAATAGGCCACAAGGT,ETS1 binding intensity,ETS1 [1],494
same,ETS1 binding intensity,ETS1 [2],536
CTTCGCCGCTTCCAGGAAGGGCCACAACGGCCGTCG,ETS1 binding intensity,ETS1 [1],563
same,ETS1 binding intensity,ETS1 [2],483
GGCAGGCAGCAGAGGAAACCACCCCCACCCACTCCC,ETS1 binding intensity,ETS1 [1],1420
same,ETS1 binding intensity,ETS1 [2],1640
GCAGGAAGACTAACACAAAACCATCAAACCACTCTG,ETS1 binding intensity,ETS1 [1],511
same,ETS1 binding intensity,ETS1 [2],543
GCTTCGTTTCCCGCCGGGGCTCACCGCGCCCCCCTA,ETS1 binding intensity,ETS1 [1],621
same,ETS1 binding intensity,ETS1 [2],615
CAGAGACACCTGCGGAAGCCACAGGGAGGTCACAGA,ETS1 binding intensity,ETS1 [1],495
same,ETS1 binding intensity,ETS1 [2],613
CAGCAAGCGTCCAGGAAGTGTGTGGGGGAGGTGTGG,ETS1 binding intensity,ETS1 [1],2010
same,ETS1 binding intensity,ETS1 [2],1920
GTGCCACTGAGAGGAAGGGGGCAACCACAGTGGGAG,ETS1 binding intensity,ETS1 [1],367
same,ETS1 binding intensity,ETS1 [2],590
ATTACATCCGGGCTCCGCGACACGCCCGAACCACAA,ETS1 binding intensity,ETS1 [1],549
same,ETS1 binding intensity,ETS1 [2],427
CAACTCACATCCTCTGGCAACAACCACTAATCCACT,ETS1 binding intensity,ETS1 [1],460
same,ETS1 binding intensity,ETS1 [2],525
AGATGGTGTGGCCGGATGGGGACCACATTGAAGAGA,ETS1 binding intensity,ETS1 [1],1090
same,ETS1 binding intensity,ETS1 [2],1240
AAGCAGAGCTCAGGATGTGGTGCCGTGCGAGGGCGG,ETS1 binding intensity,ETS1 [1],697
same,ETS1 binding intensity,ETS1 [2],847
